Reference: PubChem BioAssay AID1159580 (chemical genetic matrix, 2015)
Values joined by “and” are separate entries in the source; they are usually repeats but may differ in a detail not shown here. Equal entries are not always repeated. Screen size: about 5,500 compounds; about 2,000 (36%) were called active. Another 18% or so got no clear call; they are omitted. This is one part of the list. Unmarked numbers belong to inactive results. Rule as the data show it: active = normalized growth mostly below about 0.91 (no sharp cut-off); inconclusive = no clear call, values can overlap the other calls; inactive = mostly above about 0.92.

Assay: chemical genetic growth profiling, strain panel (AID 1159580);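 also: tested at 20 µM; growth read once vehicle control cultures reached saturation at 30 °C; 1 = growth at the plate median or of vehicle wells; lower values mean less growth of the strain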
Details: S. cerevisiae deletion strains, growth OD

## CCCCCCOc1ccccc1C(N)=O
Locus YAL013W, strain DEP1, hits give low values
  normalized growth: 0.662 (active)
Locus YAL021C, strain ccr4, hits give low values
  normalized growth: 1.04
Locus YAL026C, strain drs2, hits give low values
  normalized growth: 0.75 (active)
Locus YAL030W, strain snc1, hits give low values
  normalized growth: 0.939
Locus YBL061C, strain skt5, hits give low values
  normalized growth: 0.893 (active)
Locus YBR009C, strain hhf1, hits give low values
  normalized growth: 0.862 (active)
Locus YBR021W, strain FUR4, hits give low values
  normalized growth: 0.84 (active)
Locus YBR023C, strain chs3, hits give low values
  normalized growth: 0.81 (active)
Locus YBR171W, strain sec66, hits give low values
  normalized growth: 0.857 (active)
Locus YBR229C, strain ROT2, hits give low values
  normalized growth: 0.86 (active)
Locus YBR231C, strain swc5, hits give low values
  normalized growth: 0.922
Locus YBR279W, strain paf1, hits give low values
  normalized growth: 0.934
Locus YCL011C, strain gbp2, hits give low values
  normalized growth: 0.897 (active)
Locus YCL016C, strain dcc1, hits give low values
  normalized growth: 0.874 (active)
Locus YCL029C, strain bik1, hits give low values
  normalized growth: 0.38 (active)
Locus YCL069W, strain vba3, hits give low values
  normalized growth: 0.849 (active)
Locus YCR088W, strain abp1, hits give low values
  normalized growth: 0.94
Locus YDL005C, strain med2, hits give low values
  normalized growth: 0.964
Locus YDL035C, strain GPR1, hits give low values
  normalized growth: 0.553 (active)
Locus YDL040C, strain nat1, hits give low values
  normalized growth: 0.948
Locus YDL074C, strain BRE1, hits give low values
  normalized growth: 0.443 (active)
Locus YDL101C, strain DUN1, hits give low values
  normalized growth: 0.505 (active)
Locus YDL134C, strain PPH21, hits give low values
  normalized growth: 0.513 (active)
Locus YDL185W, strain tfp1, hits give low values
  normalized growth: 0.636 (active)
Locus YDL192W, strain arf1, hits give low values
  normalized growth: 0.654 (active)
Locus YDR001C, strain nth1, hits give low values
  normalized growth: 0.949
Locus YDR069C, strain doa4, hits give low values
  normalized growth: 0.989
Locus YDR101C, strain arx1, hits give low values
  normalized growth: 0.655 (active)
Locus YDR137W, strain rgp1, hits give low values
  normalized growth: 1.39 [resistant] (active)
Locus YDR150W, strain NUM1, hits give low values
  normalized growth: 0.744 (active)
Locus YDR159W, strain sac3, hits give low values
  normalized growth: 0.784 (active)
Locus YDR162C, strain NBP2, hits give low values
  normalized growth: 0.338 (active)
Locus YDR195W, strain ref2
  normalized growth: 1.05
Locus YDR297W, strain sur2, hits give low values
  normalized growth: 0.914 (active)
Locus YDR318W, strain mcm21, hits give low values
  normalized growth: 0.41 (active)
Locus YDR334W, strain swr1, hits give low values
  normalized growth: 0.959
Locus YDR335W, strain msn5, hits give low values
  normalized growth: 0.956
Locus YDR388W, hits give low values
  normalized growth: 0.71 (active)
Locus YDR392W, strain spt3, hits give low values
  normalized growth: 0.335 (active)
Locus YDR502C, strain sam2, hits give low values
  normalized growth: 0.546 (active)
Locus YEL003W, strain gim4, hits give low values
  normalized growth: 0.867 (active)
Locus YEL037C, strain rad23, hits give low values
  normalized growth: 0.943
Locus YEL061C, strain CIN8 (second series), hits give low values
  normalized growth: 0.935
Locus YEL061C, strain CIN8, hits give low values
  normalized growth: 0.449 (active)
Locus YER015W, strain faa2, hits give low values
  normalized growth: 0.892 (active)
Locus YER016W, strain bim1, hits give low values
  normalized growth: 0.928
Locus YER110C, hits give low values
  normalized growth: 0.544 (active)
Locus YER111C, strain swi4, hits give low values
  normalized growth: 0.941
Locus YER155C, strain BEM2 (second series), hits give low values
  normalized growth: 0.249 (active)
Locus YER155C, strain BEM2, hits give low values
  normalized growth: 0.304 (active)
Locus YER167W, strain BCK2, hits give low values
  normalized growth: 0.367 (active)
Locus YFR010W, strain ubp6, hits give low values
  normalized growth: 0.985
Locus YGL078C, strain dbp3, hits give low values
  normalized growth: 0.864 (active)
Locus YGL086W, strain mad1, hits give low values
  normalized growth: 0.439 (active)
Locus YGL167C, strain pmr1, hits give low values
  normalized growth: 0.92
Locus YGL173C, strain kem1, hits give low values
  normalized growth: 0.939
Locus YGL227W, strain vid30, hits give low values
  normalized growth: 0.947
Locus YGL240W, strain doc1, hits give low values
  normalized growth: 0.789 (active)
Locus YGL248W, strain PDE1, hits give low values
  normalized growth: 0.612 (active)
Locus YGL253W, strain hxk2, hits give low values
  normalized growth: 0.824 (active)
Locus YGR135W, strain pre9, hits give low values
  normalized growth: 0.533 (active)
Locus YGR229C, strain SMI1, hits give low values
  normalized growth: 0.144 (active)
Locus YGR252W, strain gcn5, hits give low values
  normalized growth: 0.446 (active)
Locus YHR013C, strain ard1, hits give low values
  normalized growth: 0.916
Locus YHR027C, strain rpn1, hits give low values
  normalized growth: 0.945
Locus YHR030C, strain SLT2, hits give low values
  normalized growth: 0.0615 (active) and 0.831 (active)
Locus YHR079C, strain IRE1 (second series), hits give low values
  normalized growth: 0.646 (active)
Locus YHR079C, strain IRE1, hits give low values
  normalized growth: 0.924
Locus YHR094C, strain hxt1, hits give low values
  normalized growth: 0.765 (active)
Locus YHR129C, strain ARP1, hits give low values
  normalized growth: 0.474 (active)
Locus YHR142W, strain chs7, hits give low values
  normalized growth: 0.692 (active)
Locus YHR200W, strain rpn10, hits give low values
  normalized growth: 0.804 (active)
Locus YIL066C, strain RNR3, hits give low values
  normalized growth: 0.188 (active)
Locus YIL073C, strain SPO22, hits give low values
  normalized growth: 0.535 (active)
Locus YIL125W, strain kgd1, hits give low values
  normalized growth: 0.796 (active)
Locus YIR030C, strain dcg1, hits give low values
  normalized growth: 0.615 (active)
Locus YJL092W, strain hpr5, hits give low values
  normalized growth: 0.919
Locus YJL095W, strain BCK1 (second series), hits give low values
  normalized growth: 0.704 (active)
Locus YJL095W, strain BCK1, hits give low values
  normalized growth: 0.0726 (active) and 0.863 (active)
Locus YJL115W, strain asf1, hits give low values
  normalized growth: 0.96
Locus YJL129C, strain trk1, hits give low values
  normalized growth: 0.755 (active)
Locus YJL134W, strain LCB3, hits give low values
  normalized growth: 0.868 (active)
Locus YJL154C, strain vps35, hits give low values
  normalized growth: 0.959
Locus YJL164C, strain tpk1, hits give low values
  normalized growth: 0.863 (active)
Locus YJL166W, strain qcr8, hits give low values
  normalized growth: 0.822 (active)
Locus YJL168C, strain set2, hits give low values
  normalized growth: 0.826 (active)
Locus YJL187C, strain SWE1 (second series), hits give low values
  normalized growth: 0.612 (active)
Locus YJL187C, strain SWE1, hits give low values
  normalized growth: 0.917 (active)
